According to PubChem BioAssay (Tox21):
Results filed as inconclusive are left out. The source made the active and inactive calls. Unless noted, calls follow the shape of the dose curve; as a rule, active = well fitted curve in the direction sought with a large enough effect in the repeat runs; inconclusive = weak or mixed curves; inactive = no such curve, though single readings can be large; an effect the other way counts as inactive or inconclusive.

Assays:
[1] = qHTS assay to identify small molecule agonists of the peroxisome proliferator-activated receptor delta (PPARd) signaling pathway - cell viability counter screen (AID 743211); also: % is scaled to controls: 0 for no effect and ±100 for the full control effect; nearly all actives have a fitted effect of over 55% in size
In short: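 In the same wells used for beta-lactamase reporter measurement, cytotoxicity is scored by CellTiter-Glo. HEK293H PPARd-bla cells receive compound for 17 h at 37C following a 5 h settling period.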

[2] = biological target: Peroxisome proliferator-activated receptor delta (Homo sapiens) (UniProt Q03181); test: qHTS assay to identify small molecule agonists of the peroxisome proliferator-activated receptor delta (PPARd) signaling pathway (AID 743212; calls by dose curve;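 also: HEK293H cells with PPARd UAS beta-lactamase reporter GeneBLAzer system; % is scaled to controls: 0 for no effect and ±100 for the full control effect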)
Chain of Peroxisome proliferator-activated receptor delta (Homo sapiens) (Q03181 whole entry, looked up): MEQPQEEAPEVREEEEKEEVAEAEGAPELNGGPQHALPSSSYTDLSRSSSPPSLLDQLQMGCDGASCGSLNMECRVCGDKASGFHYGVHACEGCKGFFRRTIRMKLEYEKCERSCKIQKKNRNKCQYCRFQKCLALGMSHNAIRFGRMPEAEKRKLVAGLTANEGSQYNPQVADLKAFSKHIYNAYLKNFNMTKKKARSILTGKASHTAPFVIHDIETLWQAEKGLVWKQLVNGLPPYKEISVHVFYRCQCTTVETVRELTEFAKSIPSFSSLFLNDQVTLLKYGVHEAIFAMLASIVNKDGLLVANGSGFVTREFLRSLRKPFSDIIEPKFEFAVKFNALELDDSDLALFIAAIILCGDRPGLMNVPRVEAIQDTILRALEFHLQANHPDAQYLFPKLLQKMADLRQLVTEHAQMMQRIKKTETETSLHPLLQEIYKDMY
In short: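 Beta-lactamase reporter read by fluorescence (LiveBLAzer B/G FRET, 2 h, room temperature). Test agents, in DMSO, incubated at 37 C with PPARd-bla HEK293H cells.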

[3] = qHTS assay to identify small molecule antagonists of the peroxisome proliferator-activated receptor delta (PPARd) signaling pathway - cell viability counter screen (AID 743213); also: % is scaled to controls: 0 for no effect and ±100 for the full control effect; nearly all actives have a fitted effect of over 50% in size
In short: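 HEK293H PPARd UAS-bla cells, 5 h pre-incubation, compound + L165041 300 nM final, 17 h 37 C; B/G FRET substrate 2 h RT; then CellTiter-Glo 30 min RT, luminescence.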

[4] = biological target: Peroxisome proliferator-activated receptor delta (Homo sapiens) (UniProt Q03181); test: qHTS assay to identify small molecule antagonists of the peroxisome proliferator-activated receptor delta (PPARd) signaling pathway (AID 743215; active = well fitted inhibition curve with a large enough effect in the signal ratio in the repeat runs, not every such curve was filed as active; the % refers to the signal ratio;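 also: cells stimulated with agonist L165041 at 300 nM final during compound exposure; series mostly up to about 62 µM; % is scaled to controls: 0 for no effect and ±100 for the full control effect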)
In short: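 Plated HEK293H PPARd-bla cells rested 5 h at 37 C and 5% CO2. Compound, then agonist L165041 at 300 nM final, was added; 17 h at 37 C followed. Substrate loading, 2 h room temperature, fluorescence measured.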

[5] = biological target: Bile acid receptor (Homo sapiens) (UniProt Q96RI1); test: qHTS assay to identify small molecule antagonists of the farnesoid-X-receptor (FXR) signaling pathway (AID 743217; active = well fitted inhibition curve with a large enough effect in the signal ratio in the repeat runs, not every such curve was filed as active; the % refers to the signal ratio; also: % is scaled to controls: 0 for no effect and ±100 for the full control effect)
Chain of Bile acid receptor (Homo sapiens) (Q96RI1 whole entry, looked up): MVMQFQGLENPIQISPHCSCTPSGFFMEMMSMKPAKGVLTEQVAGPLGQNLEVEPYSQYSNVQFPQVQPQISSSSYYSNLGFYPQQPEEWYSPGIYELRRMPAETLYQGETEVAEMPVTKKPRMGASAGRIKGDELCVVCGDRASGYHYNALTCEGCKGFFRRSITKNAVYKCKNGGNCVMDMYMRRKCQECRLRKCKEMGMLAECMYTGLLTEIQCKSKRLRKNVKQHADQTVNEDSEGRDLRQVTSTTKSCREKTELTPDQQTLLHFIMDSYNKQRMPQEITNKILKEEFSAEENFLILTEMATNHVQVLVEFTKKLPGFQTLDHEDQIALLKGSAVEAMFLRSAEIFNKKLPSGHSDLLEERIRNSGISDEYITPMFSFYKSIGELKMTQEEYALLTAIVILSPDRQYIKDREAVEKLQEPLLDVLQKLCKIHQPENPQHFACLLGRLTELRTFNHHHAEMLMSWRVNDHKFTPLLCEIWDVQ
In short: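 Screen of the Tox21 10K library in quantitative HTS format using FXR-UAS-bla HEK 293T reporter cells. Agonist chenodeoxycholic acid, 50 uM final, added with compounds; 16 h incubation at 37 °C; beta-lactamase FRET fluorescence measured.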

[6] = qHTS assay to identify small molecule agonists of the farnesoid-X-receptor (FXR) signaling pathway - cell viability counter screen (AID 743218); also: % is scaled to controls: 0 for no effect and ±100 for the full control effect; nearly all actives have a fitted effect of over 45% in size
In short: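 Viability of FXR-bla HEK 293T cells is measured by ATP-based CellTiter-Glo luminescence following 16 h compound treatment at 37 C and a prior 2 h room-temperature beta-lactamase substrate step.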

[7] = biological target: Bile acid receptor (Homo sapiens) (UniProt Q96RI1); test: qHTS assay to identify small molecule agonists of the farnesoid-X-receptor (FXR) signaling pathway (AID 743220; active = well fitted activation curve with a large enough effect in the signal ratio in the repeat runs, not every such curve was filed as active; the % refers to the signal ratio; also: % is scaled to controls: 0 for no effect and ±100 for the full control effect)
In short: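 FXR-UAS-bla HEK 293T cells carrying a UAS-driven beta-lactamase reporter were plated for 5 h at 37C/5% CO2, then exposed to DMSO-dissolved Tox21 10K compounds for 16 h at 37C. A LiveBLAzer B/G FRET substrate was loaded for 2 h at room temperature before fluorescence reading.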

[8] = qHTS assay to identify small molecule antagonists of the farnesoid-X-receptor (FXR) signaling pathway - cell viability counter screen (AID 743221; active = well fitted cell-killing curve with a large enough effect in the repeat runs, not every such curve was filed as active; also: % is scaled to controls: 0 for no effect and ±100 for the full control effect; nearly all actives have a fitted effect of over 50% in size)
In short: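 Here viability was scored by luminescence after CellTiter-Glo addition to wells already read for beta-lactamase. Prior treatment: compound plus CDCA (50 uM final), 16 h, 37 C, HEK 293T FXR-bla cells.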

[9] = biological target: Vitamin D3 receptor (Homo sapiens) (UniProt P11473); test: qHTS assay to identify small molecule agonists of the vitamin D receptor (VDR) signaling pathway (AID 743222; calls by dose curve; also: % is scaled to controls: 0 for no effect and ±100 for the full control effect)
Chain of Vitamin D3 receptor (Homo sapiens) (P11473 whole entry, looked up): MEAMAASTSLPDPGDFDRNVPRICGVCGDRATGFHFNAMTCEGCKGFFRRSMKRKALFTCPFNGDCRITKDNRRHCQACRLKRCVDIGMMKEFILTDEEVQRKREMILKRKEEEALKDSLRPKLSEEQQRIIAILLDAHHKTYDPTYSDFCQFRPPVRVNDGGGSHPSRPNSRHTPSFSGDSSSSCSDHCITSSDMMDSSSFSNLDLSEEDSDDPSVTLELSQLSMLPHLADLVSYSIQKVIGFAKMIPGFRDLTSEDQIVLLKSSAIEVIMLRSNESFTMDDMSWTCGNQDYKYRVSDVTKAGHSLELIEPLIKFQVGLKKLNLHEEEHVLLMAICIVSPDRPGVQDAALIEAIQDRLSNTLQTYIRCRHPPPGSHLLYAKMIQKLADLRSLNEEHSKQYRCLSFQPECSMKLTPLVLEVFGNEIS
In short: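 Fluorescence from cleaved LiveBLAzer B/G FRET substrate served as readout. VDR-bla cells had been treated 16 h at 37C with test compounds in DMSO, following a 4 h settling period, and substrate was loaded for 2 h at RT.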

[10] = biological target: Vitamin D3 receptor (Homo sapiens) (UniProt P11473); test: qHTS assay to identify small molecule antagonists of the vitamin D receptor (VDR) signaling pathway (AID 743223; active = well fitted inhibition curve with a large enough effect in the signal ratio in the repeat runs, not every such curve was filed as active; the % refers to the signal ratio; also: % is scaled to controls: 0 for no effect and ±100 for the full control effect)
In short: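 Inhibition of agonist-driven VDR signalling is scored in VDR-bla cells: 3 nM final 1alpha,25-dihydroxyvitamin D3 plus compound, 16 h at 37C, then beta-lactamase detection by FRET substrate fluorescence after 2 h.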

[11] = qHTS assay to identify small molecule agonists of the vitamin D receptor (VDR) signaling pathway - cell viability counter screen (AID 743224); also: series mostly up to about 63 µM; % is scaled to controls: 0 for no effect and ±100 for the full control effect; nearly all actives have a fitted effect of over 50% in size
In short: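 Compounds were pin-transferred onto VDR-bla cells plated 4 h earlier; following 16 h incubation at 37C, cell viability was quantified by CellTiter-Glo luminescence after 30 min at room temperature.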

[12] = qHTS assay to identify small molecule agonists of the NFkB signaling pathway (AID 1159509; active = well fitted curve in the direction sought with a large enough effect in the signal ratio in the repeat runs, not every such curve was filed as active; the % refers to the signal ratio)
In short: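 Beta-lactamase reporter assay run in quantitative high-throughput format on an NF-kB-responsive ME-180 line, with 5 hr compound treatment and a FRET-based blue/green fluorescence readout.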

[13] = qHTS assay to identify small molecule agonists of the NFkB signaling pathway - cell viability counter screen (AID 1159515; calls by dose curve; also: series mostly up to about 61 µM; % is scaled to controls: 0 for no effect and ±100 for the full control effect; nearly all actives have a fitted effect of over 55% in size)
In short: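 Parallel cytotoxicity counter screen in ME-180 cells carrying an NFkB-response-element beta-lactamase reporter, 2,000 cells/well. Compound exposure lasted 5 hr at 37 C, 5% CO2. Cell viability was quantified by CellTiter-Glo luminescence.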

[14] = qHTS assay to identify small molecule agonists of the endoplasmic reticulum stress response signaling pathway - cell viability counter screen (AID 1159517; calls by dose curve;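 also: HeLa cells carrying an ER stress response element beta-lactamase reporter; series mostly up to about 61 µM; % is scaled to controls: 0 for no effect and ±100 for the full control effect; nearly all actives have a fitted effect of over 50% in size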)
In short: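 Cytotoxicity of test compounds toward ESRE-bla HeLa cells was assessed after 5 hr exposure. The luminescent CellTiter-Glo signal was measured 30 min after reagent addition.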

[15] = qHTS assay to identify small molecule antagonists of the retinoid-related orphan receptor gamma (ROR-gamma) signaling pathway - cell viability counter screen (AID 1159520)
In short: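 Tet-on ROR gamma CHO cells (1,000/well) were plated 4 hr, given compounds in DMSO for 2 hr at 37 C, then induced with 1 uM final doxycycline for 16 hr. Viability was read as ATP by CellTiter-Glo luminescence after 30 min.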

[16] = biological target: Nuclear receptor ROR-gamma (Homo sapiens) (UniProt P51449); test: qHTS assay to identify small molecule antagonists of the retinoid-related orphan receptor gamma (ROR-gamma) signaling pathway (AID 1159521)
In short: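 Test compounds were applied to Tet-on RORγ CHO cells 2 h ahead of doxycycline hyclate (1 uM final). Luciferase reporter activity was quantified by luminescence after 16 h at 37 C and 5% CO2.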

[17] = qHTS assay to identify small molecule agonists of the AP-1 signaling pathway - cell viability counter screen (AID 1159525; calls by dose curve; also: nearly all actives have a fitted effect of over 55% in size)
In short: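 Each titration point was normalised to DMSO and tetra n-octyl ammonium bromide controls. The read was Cell Titer Glo luminescence after 30 min at RT, following 5 h compound exposure of ME-180 AP-1-bla cells at 37 °C.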

[18] = qHTS assay to identify small molecule agonists of the AP-1 signaling pathway (AID 1159526; calls by dose curve; also: % is scaled to controls: 0 for no effect and ±100 for the full control effect)
[19] = qHTS assay to identify small molecule antagonists of the vitamin D receptor (VDR) signaling pathway - cell viability counter screen (AID 743225)
In short: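 Compounds were pinned onto VDR-bla HEK 293T cells together with 1-alpha,25-dihydroxyvitamin D3 at 3 nM final. After 16 h at 37C and 5% CO2 plus the reporter readout, cell viability was measured by CellTiter-Glo luminescence (30 min, room temperature).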

[20] = qHTS assay to identify small molecule agonists of the endoplasmic reticulum stress response signaling pathway (AID 1159516; active = well fitted activation curve with a large enough effect in the signal ratio in the repeat runs, not every such curve was filed as active; the % refers to the signal ratio; also: % is scaled to controls: 0 for no effect and ±100 for the full control effect)
In short: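 Using a HeLa line with an ESRE-driven beta-lactamase gene, agonist activity was measured by FRET substrate fluorescence (460 and 530 nm emission) after cells were treated with compounds for 5 hr at 37 C and 5% CO2.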

CC(CC(=O)O)CC(C)(C)C (stereo unspecified)
inactive: outcome [1] | outcome [2] | outcome [3] | outcome [4] | outcome [5] | Potency [6] | outcome [7] | outcome [8] | outcome [9] | outcome [10] | outcome [11] | outcome [12] | outcome [13] | outcome [14] | outcome [15] | outcome [16] | outcome [17] | outcome [18]

O=S1(=O)CCCC1
inactive: outcome [1] | outcome [3] | outcome [5] | outcome [7] | outcome [8] | outcome [9] | outcome [10] | outcome [19] | outcome [12] | outcome [13] | outcome [14] | outcome [15] | outcome [17] | outcome [18]

CC(=O)OC(C)(C)Cc1ccccc1
inactive: outcome [1] | outcome [2] | outcome [3] | outcome [4] | outcome [5] | outcome [7] | outcome [8] | outcome [9] | outcome [10] | outcome [11] | outcome [19] | outcome [12] | outcome [13] | outcome [14] | outcome [15] | outcome [16] | outcome [17] | outcome [18]

CCCCC[Si](OCC)(OCC)OCC
inactive: outcome [1] | outcome [2] | outcome [3] | outcome [4] | outcome [8] | outcome [11] | outcome [19] | outcome [12] | outcome [13] | outcome [14] | outcome [15] | outcome [16] | outcome [17] | outcome [18]

CN(C1CCCCC1)S(=O)(=O)c1ccccc1N
inactive: outcome [1] | outcome [2] | outcome [3] | outcome [4] | outcome [5] | Potency [6] | outcome [7] | outcome [8] | outcome [9] | outcome [10] | outcome [11] | outcome [19] | outcome [12] | outcome [20] | outcome [14] | outcome [15] | outcome [16] | outcome [17] | outcome [18]

CC(=O)OC(C)c1ccccc1 (stereo unspecified)
inactive: outcome [1] | Potency [6] | outcome [8] | outcome [9] | outcome [11] | outcome [19] | outcome [12] | outcome [13] | outcome [14] | outcome [15] | outcome [16] | outcome [17] | outcome [18]

CC(=O)OC[C@H]1O[C@@H](OC(C)=O)[C@H](OC(C)=O)[C@@H]1OC(C)=O
inactive: outcome [1] | outcome [2] | outcome [4] | outcome [5] | Potency [6] | outcome [7] | outcome [8] | outcome [9] | outcome [10] | outcome [11] | outcome [19] | outcome [12] | outcome [13] | outcome [14] | outcome [15] | outcome [17] | outcome [18]

CCOC(=O)C(C)(C)C
inactive: outcome [1] | outcome [2] | outcome [3] | outcome [4] | outcome [5] | Potency [6] | outcome [7] | outcome [8] | outcome [9] | outcome [10] | outcome [11] | outcome [19] | outcome [12] | outcome [13] | outcome [14] | outcome [15] | outcome [16] | outcome [17] | outcome [18]

O=C(O)Cc1cccc(-c2cc(CCCCCCc3ccc(O[C@H]4O[C@H](CO)[C@@H](O)[C@H](O)[C@@H]4O)c(-c4cccc(CC(=O)O)c4)c3)ccc2O[C@H]2O[C@H](CO)[C@@H](O)[C@H](O)[C@@H]2O)c1
inactive: activity change, negative = cytotoxicity [1] 4.03% [at 0.55 µM] | activation [2] -0.0045% [at 0.55 µM] | viability change, negative = cytotoxic [3] 9.66% [at 0.575 µM] | ratio activity, negative = inhibition [4] -1.95% [at 0.575 µM] | activity change, negative = inhibition [5] -1.58% [at 0.55 µM] | viability change, negative = cytotoxic [6] 5.41% [at 0.55 µM] | activation [7] 5.49% [at 0.55 µM] | activity change, negative = cytotoxicity [8] 0.163% [at 0.55 µM] | viability change, negative = cytotoxic [19] 5.12% [at 0.628 µM] | activation [12] 0.357% [at 0.628 µM] | activity, negative = cytotoxic [13] 0.959% [at 0.628 µM] | activity change, negative = cytotoxicity [14] 4.41% [at 0.628 µM] | activity, negative = cytotoxicity [15] 0.991% [at 0.349 µM] | activity change, negative = inhibition [16] -17.6% [at 0.35 µM] | viability change, negative = cytotoxic [17] 1.08% [at 0.29 µM] | activation [18] -4.69% [at 0.29 µM]

CCCCCCCCCCCCCCCC(=O)NCCO
inactive: outcome [1] | outcome [2] | outcome [3] | outcome [5] | Potency [6] | outcome [7] | outcome [8] | outcome [9] | outcome [10] | outcome [11] | outcome [12] | outcome [13] | outcome [14] | outcome [15] | outcome [16] | outcome [17] | outcome [18]

C=CCOc1c(Br)cc(C(C)(C)c2cc(Br)c(OCC=C)c(Br)c2)cc1Br
inactive: outcome [1] | outcome [3] | outcome [5] | Potency [6] | outcome [7] | outcome [8] | outcome [9] | outcome [11] | outcome [19] | outcome [12] | outcome [13] | outcome [14] | outcome [15] | outcome [16] | outcome [17] | outcome [18]

CC(C)(C)c1ccc(C=O)cc1
inactive: outcome [1] | outcome [2] | outcome [3] | outcome [4] | Potency [6] | outcome [8] | outcome [9] | outcome [10] | outcome [11] | outcome [12] | outcome [13] | outcome [14] | outcome [15] | outcome [16] | outcome [17] | outcome [18]

CC(C)COC(=O)CCCCC(=O)OCC(C)C
inactive: outcome [2] | outcome [3] | outcome [4] | outcome [5] | Potency [6] | outcome [7] | outcome [8] | outcome [9] | outcome [19] | outcome [12] | outcome [13] | outcome [14] | outcome [15] | outcome [16] | outcome [17] | outcome [18]

CC(=O)Nc1ncc([N+](=O)[O-])s1
inactive: outcome [1] | outcome [2] | outcome [5] | Potency [6] | outcome [7] | outcome [8] | outcome [9] | outcome [19] | outcome [12] | outcome [13] | outcome [14] | outcome [15] | outcome [16] | outcome [17] | outcome [18]

CCCOC(=O)CCCCC(=O)OCCC
inactive: outcome [1] | outcome [2] | outcome [3] | outcome [8] | outcome [9] | outcome [11] | outcome [19] | outcome [12] | outcome [13] | outcome [14] | outcome [15] | outcome [16] | outcome [17] | outcome [18]

Nc1ccc(C(=O)OCC(O)CO)cc1 (stereo unspecified)
inactive: outcome [1] | outcome [3] | Potency [6] | outcome [8] | outcome [9] | outcome [10] | outcome [11] | outcome [12] | outcome [13] | outcome [14] | outcome [15] | outcome [16] | outcome [17] | outcome [18]
